Results from PubChem BioAssay (EPA / NIEHS).
Results filed as inconclusive are left out. The source made the active and inactive calls. How the source made its calls: active means hit-call score of the fitted dose curve at least 0.9, where 1 is the maximum; inconclusive means response in the unintended direction; inactive means score below 0.9.

Experiment: ACEA_ER_80hr: ACEA Biosciences xCELLigence Real-Time Cell Analysis on Estrogen Receptor Agonism for Proliferation (AID 2282667)
Conditions: T47D proliferation, impedance (xCELLigence), 80 h
Outline: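 Real-time impedance growth kinetics of human T-47D breast cells read 80 h after dosing, gain-of-signal fitted relative to DMSO. Compounds: 1:4 serial series, top final concentration 100 uM, n = 2.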

Row | Structure (SMILES) | outcome | AC50
1 | CCOP(=S)(OCC)SCn1nnc2ccccc2c1=O | inactive | 
2 | O=C(O)C(F)(OC(F)(F)C(F)(F)C(F)(F)F)C(F)(F)F (centres undefined) | inactive | 
3 | CCCCC(CC)COC(=O)c1c(Br)c(Br)c(Br)c(Br)c1C(=O)OCC(CC)CCCC (centres undefined) | inactive | 
4 | CCCCOCC1CO1 (centres undefined) | inactive | 
5 | CC(C)CBr | inactive | 
6 | CC(=O)CCc1ccc2c(c1)OCO2 | inactive | 
7 | CCCCC(CC)COP(=O)(Oc1ccccc1)Oc1ccccc1 (centres undefined) | inactive | 
8 | FC(F)(F)c1ccc(Cl)cc1 | inactive | 
9 | N#C/C=C/c1ccccc1 | inactive | 
10 | N#Cc1ccc(O)cc1 | inactive | 
11 | CC(=O)c1ccc(-c2ccccc2)cc1 | inactive | 
12 | Clc1ccc(Oc2ccccc2)cc1 | inactive | 
13 | CCOP(=O)(O)C(N)=O | inactive | 
14 | COC(=O)C(F)(F)C(F)(F)OC(F)(C(F)(F)F)C(F)(F)OC(F)=C(F)F (centres undefined) | inactive | 
15 | Cc1ccc2c(c1N)C(=O)c1ccccc1C2=O | inactive | 
16 | CCOP(=S)(OCC)SCSc1ccc(Cl)cc1 | inactive | 
17 | CC(O)C(F)(F)C(F)(F)F (centres undefined) | inactive | 
18 | O=C(CBr)OCc1ccccc1 | inactive | 
19 | c1ccc2c(c1)sc1ccccc12 | inactive | 
20 | NNC(N)=S | inactive | 

Row | Structure (SMILES) | outcome | AC50
21 | CO/N=C(/C(=O)OC)c1ccccc1COc1ccccc1C | inactive | 
22 | O=c1[nH]c2ccccc2c(=O)o1 | inactive | 
23 | C/C(=N\NC(=O)Nc1cc(F)cc(F)c1)c1ncccc1C(=O)O |  | 265 nM (active)
24 | CCOC(=O)c1ccccc1N | inactive | 
25 | O=c1ssc(Cl)c1Cl | inactive | 
26 | CCCCN(CC)C(=O)SCCC | inactive | 
27 | CC(C)Nc1ccc(Nc2ccccc2)cc1 | inactive | 
28 | COP(N)(=S)OC | inactive | 
29 | O=S(=O)(c1ccc(O)cc1)c1ccc(O)cc1 |  | 2180 nM (active)
30 | CC(C)(C)c1ccccc1OP(=O)(Oc1ccccc1)Oc1ccccc1 | inactive | 
31 | OCC(F)(F)OC(F)(F)C(F)(F)OC(F)(F)C(F)(F)OC(F)(F)CO |  | 976 nM (active)
32 | CCOP(=S)(OCC)SCS(=O)(=O)CC | inactive | 
33 | CCCCc1ccc(O)cc1 |  | 10500 nM (active)
34 | CC1(C)CN=C(NN=C(/C=C/c2ccc(C(F)(F)F)cc2)/C=C/c2ccc(C(F)(F)F)cc2)NC1 |  | 56.3 nM (active)
35 | CC1=C(C(=O)Nc2ccccc2)S(=O)(=O)CCO1 |  | 267 nM (active)
36 | Oc1ccc(I)cc1 | inactive | 
37 | O=S1(=O)OCC2C(CO1)C1(Cl)C(Cl)=C(Cl)C2(Cl)C1(Cl)Cl (centres undefined) |  | 21.3 nM (active)
38 | CC(Cl)CN(C)C (centres undefined) | inactive | 
39 | OCC(F)(F)OC(F)(F)C(F)(F)OC(F)(F)C(F)(F)OC(F)(F)F | inactive | 
